Legend:
Details in all cases: Compound Concentration (nM):1000
ROCK2 = test system: ROCK2
ROS1 = test system: ROS1
[1] = test system: RPS6KA4(Kin.Dom.1-N-terminal)
[2] = test system: RPS6KA4(Kin.Dom.2-C-terminal)
[3] = test system: RPS6KA5(Kin.Dom.1-N-terminal)
[4] = test system: RPS6KA5(Kin.Dom.2-C-terminal)
[5] = test system: T1, RSK1(Kin.Dom.1-N-terminal)
T1 construct: gene RPS6KA1

[6] = test system: T2, RSK1(Kin.Dom.2-C-terminal)
T2 construct: gene RPS6KA1

[7] = test system: T3, RSK2(Kin.Dom.1-N-terminal)
T3 construct: gene RPS6KA3

[8] = test system: T4, RSK2(Kin.Dom.2-C-terminal)
T4 construct: gene RPS6KA3

[9] = test system: T5, RSK3(Kin.Dom.1-N-terminal)
T5 construct: gene RPS6KA2

[10] = test system: T6, RSK3(Kin.Dom.2-C-terminal)
T6 construct: gene RPS6KA2

[11] = test system: T7, RSK4(Kin.Dom.1-N-terminal)
T7 construct: gene RPS6KA6

[12] = test system: T8, RSK4(Kin.Dom.2-C-terminal)
T8 construct: gene RPS6KA6

S6K1 = test system: T9, S6K1
T9 construct: gene RPS6KB1

SBK1 = test system: SBK1
SGK2 = test system: SGK2
SGK3 = test system: SGK3
SGK = test system: T10, SGK
T10 construct: gene SGK1

SIK2 = test system: SIK2
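Further: KINOMEscan scanMAX binding as percent activity remaining versus control; lower means stronger binding.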

Compound | Percent Control (ROCK2) [%] | Percent Control (ROS1) [%] | Percent Control [1] [%] | Percent Control [2] [%] | Percent Control [3] [%] | Percent Control [4] [%] | Percent Control [5] [%] | Percent Control [6] [%] | Percent Control [7] [%] | Percent Control [8] [%] | Percent Control [9] [%] | Percent Control [10] [%] | Percent Control [11] [%] | Percent Control [12] [%] | Percent Control (S6K1) [%] | Percent Control (SBK1) [%] | Percent Control (SGK2) [%] | Percent Control (SGK3) [%] | Percent Control (SGK) [%] | Percent Control (SIK2) [%]
COc1cc2ncnc(Nc3ccc4c(cnn4Cc4ccccc4)c3)c2cc1OC.Cl [GW282449A] | 100 | 89 | 42 | 93 | 84 | 100 | 100 | 100 | 100 | 99 | 100 | 100 | 92 | 100 | 100 | 100 | 100 | 100 | 100 | 68
Nc1ncnc2occ(-c3ccc(NC(=O)Nc4cc(C(F)(F)F)ccc4F)cc3)c12 [GW770249X] | 27 | 56 | 100 | 92 | 55 | 100 | 100 | 100 | 89 | 98 | 66 | 59 | 87 | 100 | 21 | 100 | 100 | 83 | 100 | 100
CCc1ccc(Oc2nccc(-c3c(-c4ccc(F)cc4)ncn3C3CCNCC3)n2)cc1 [SB-242719] | 90 | 61 | 100 | 73 | 98 | 87 | 99 | 77 | 97 | 94 | 92 | 94 | 93 | 79 | 93 | 100 | 100 | 77 | 100 | 66
CCS(=O)(=O)c1ccc(OC)c(Nc2ncc(-c3cccc(OC)c3)o2)c1 [GW580509X] | 88 | 92 | 100 | 100 | 100 | 100 | 100 | 100 | 100 | 100 | 100 | 100 | 94 | 100 | 100 | 100 | 100 | 91 | 100 | 91
Cl.O=C(Nc1ccc(Oc2ccc3[nH]c(NC(=O)c4ccco4)nc3c2)cc1)Nc1cc(C(F)(F)F)ccc1F [GW683134A] | 57 | 61 | 100 | 82 | 95 | 75 | 100 | 100 | 100 | 100 | 92 | 100 | 100 | 100 | 43 | 100 | 100 | 100 | 100 | 100
Cl.c1ccc(Cc2nc3ccc(Nc4ncnc5ccccc45)cc3[nH]2)cc1 [GR269666A] | 98 | 76 | 100 | 100 | 100 | 100 | 100 | 100 | 100 | 97 | 100 | 100 | 100 | 98 | 100 | 100 | 100 | 81 | 100 | 82
O=C(Nc1n[nH]c2nc(-c3ccc(O)cc3)c(Br)cc12)C1CC1 [SB-725317] | 98 | 91 | 100 | 1.2 | 100 | 43 | 100 | 100 | 65 | 97 | 96 | 100 | 19 | 100 | 100 | 100 | 100 | 88 | 100 | 100
COc1ccccc1-c1cc(/C=C2\C(=O)Nc3ncc(Br)cc32)cc(Br)c1O [GW442130X] | 82 | 95 | 100 | 68 | 76 | 46 | 100 | 58 | 100 | 79 | 100 | 100 | 100 | 100 | 100 | 95 | 85 | 94 | 71 | 100
COc1ccc2cc(-c3c(-c4ccncc4)nc(-c4ccc(S(C)(=O)=O)cc4C)n3C)ccc2c1 [SB-633825] | 80 | 69 | 100 | 91 | 95 | 51 | 82 | 97 | 62 | 70 | 98 | 100 | 60 | 83 | 66 | 78 | 59 | 73 | 94 | 100
COc1cccc(-n2ncc3c(N/N=C/c4ccncc4)ncnc32)c1 [GW784752X] | 84 | 100 | 100 | 70 | 100 | 100 | 94 | 100 | 100 | 86 | 100 | 98 | 94 | 100 | 93 | 63 | 83 | 77 | 57 | 75
